# From PMC5540273 (PLoS ONE, 2017)
# Where two headings read alike, the source gives them in different places.
# Columns and labels:
# Conditions in all cases: n = 1
# [1] = tested on: STK16
# [2] = tested on: STK33
# [3] = tested on: STK35
# [4] = tested on: STK36
# [5] = tested on: STK39
# [6] = tested on: SYK
# [7] = tested on: SgK110
# [8] = tested on: T1, TAK1
# T1 construct: gene MAP3K7
# [9] = tested on: TAOK1
# [10] = tested on: TAOK2
# [11] = tested on: TAOK3
# [12] = tested on: TBK1
# [13] = tested on: TEC
# [14] = tested on: TESK1
# [15] = tested on: TGFBR1
# [16] = tested on: TGFBR2
# [17] = tested on: TIE1
# [18] = tested on: T2, TIE2
# T2 construct: gene TEK
# [19] = tested on: TLK1
# [20] = tested on: TLK2
# [21] = concentration: 1 μM, replicates: in singlicate
# 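Note: KINOMEscan kinase panel screen.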
compound,measurement,setting,value
CCCc1ccc(S(=O)(=O)NC2CCN(c3ccnc(Nc4ccc(F)cc4)n3)C2)cc1 (stereo not shown) [GSK1379715],%Inh,[1]; [21],6%
same,%Inh,[2]; [21],0%
same,%Inh,[3]; [21],0%
same,%Inh,[4]; [21],0%
same,%Inh,[5]; [21],13%
same,%Inh,[6]; [21],0%
same,%Inh,[7]; [21],34%
same,%Inh,[8]; [21],0%
same,%Inh,[9]; [21],0%
same,%Inh,[10]; [21],0%
same,%Inh,[11]; [21],0%
same,%Inh,[12]; [21],0%
same,%Inh,[13]; [21],0%
same,%Inh,[14]; [21],74%
same,%Inh,[15]; [21],0%
same,%Inh,[16]; [21],0%
same,%Inh,[17]; [21],0%
same,%Inh,[18]; [21],0%
same,%Inh,[19]; [21],0%
same,%Inh,[20]; [21],0%
O=C(O)COc1ncnc2cc(-c3ccc4[nH]ncc4c3)sc12,%Inh,[1]; [21],12%
same,%Inh,[2]; [21],0%
same,%Inh,[3]; [21],0%
same,%Inh,[4]; [21],0%
same,%Inh,[5]; [21],0%
same,%Inh,[6]; [21],0%
same,%Inh,[7]; [21],0%
same,%Inh,[8]; [21],28%
same,%Inh,[9]; [21],0%
same,%Inh,[10]; [21],0%
same,%Inh,[11]; [21],0%
same,%Inh,[12]; [21],11%
same,%Inh,[13]; [21],0%
same,%Inh,[14]; [21],13%
same,%Inh,[15]; [21],10%
same,%Inh,[16]; [21],18%
same,%Inh,[17]; [21],24%
same,%Inh,[18]; [21],21%
same,%Inh,[19]; [21],22%
same,%Inh,[20]; [21],0%
Cc1csc(-c2nc(Nc3ccncc3)c3ccccc3n2)n1 [GW869640],%Inh,[1]; [21],17%
same,%Inh,[2]; [21],18%
same,%Inh,[3]; [21],0%
same,%Inh,[4]; [21],0%
same,%Inh,[5]; [21],0%
same,%Inh,[6]; [21],2%
same,%Inh,[7]; [21],8%
same,%Inh,[8]; [21],25%
same,%Inh,[9]; [21],36%
same,%Inh,[10]; [21],16%
same,%Inh,[11]; [21],29%
same,%Inh,[12]; [21],37%
same,%Inh,[13]; [21],9%
same,%Inh,[14]; [21],13%
same,%Inh,[16]; [21],88%
same,%Inh,[17]; [21],36%
same,%Inh,[18]; [21],21%
same,%Inh,[19]; [21],0%
same,%Inh,[20]; [21],1%
CC(=O)Nc1nc2cnc(Nc3cc(NC(=O)c4cccc(CCC#N)c4)ccc3C)nc2s1,%Inh,[1]; [21],17%
same,%Inh,[2]; [21],0%
same,%Inh,[3]; [21],0%
same,%Inh,[4]; [21],16%
same,%Inh,[5]; [21],0%
same,%Inh,[6]; [21],15%
same,%Inh,[7]; [21],13%
same,%Inh,[8]; [21],42%
same,%Inh,[9]; [21],0%
same,%Inh,[10]; [21],0%
same,%Inh,[11]; [21],0%
same,%Inh,[12]; [21],24%
same,%Inh,[13]; [21],10%
same,%Inh,[14]; [21],0%
same,%Inh,[15]; [21],0%
same,%Inh,[16]; [21],0%
same,%Inh,[17]; [21],0%
same,%Inh,[18]; [21],0%
same,%Inh,[19]; [21],0%
same,%Inh,[20]; [21],7%
O=C1NC(=O)C(N2CCc3ccccc32)=C1c1ccccc1Cl [SB-373598],%Inh,[1]; [21],58%
same,%Inh,[2]; [21],9%
same,%Inh,[3]; [21],1%
same,%Inh,[4]; [21],22%
same,%Inh,[5]; [21],7%
same,%Inh,[6]; [21],48%
same,%Inh,[7]; [21],0%
same,%Inh,[8]; [21],7%
same,%Inh,[9]; [21],15%
same,%Inh,[10]; [21],100%
same,%Inh,[11]; [21],15%
same,%Inh,[12]; [21],19%
same,%Inh,[13]; [21],0%
same,%Inh,[14]; [21],27%
same,%Inh,[15]; [21],9%
same,%Inh,[16]; [21],10%
same,%Inh,[17]; [21],13%
same,%Inh,[18]; [21],6%
same,%Inh,[19]; [21],8%
same,%Inh,[20]; [21],4%
Cc1ccc(NC(=O)Nc2cccc(C(F)(F)F)c2)cc1 [GSK955403],%Inh,[1]; 1 µM,30%
same,%Inh,[2]; 1 µM,0%
same,%Inh,[3]; 1 µM,0%
same,%Inh,[4]; 1 µM,10%
same,%Inh,[5]; 1 µM,3%
same,%Inh,[6]; 1 µM,19%
same,%Inh,[7]; 1 µM,0%
same,%Inh,[8]; 1 µM,13%
same,%Inh,[9]; 1 µM,0%
same,%Inh,[10]; 1 µM,0%
same,%Inh,[11]; 1 µM,0%
same,%Inh,[12]; 1 µM,33%
same,%Inh,[13]; 1 µM,7%
same,%Inh,[14]; 1 µM,36%
same,%Inh,[15]; 1 µM,6%
same,%Inh,[16]; 1 µM,0%
same,%Inh,[17]; 1 µM,13%
same,%Inh,[18]; 1 µM,38%
same,%Inh,[19]; 1 µM,20%
same,%Inh,[20]; 1 µM,3%
Cc1cccc(-c2nc(Nc3cccc(C(N)=O)c3)c3ccccc3n2)n1 [GW876019],%Inh,[1]; [21],0%
same,%Inh,[2]; [21],29%
same,%Inh,[3]; [21],0%
same,%Inh,[4]; [21],0%
same,%Inh,[5]; [21],0%
same,%Inh,[6]; [21],14%
same,%Inh,[7]; [21],41%
same,%Inh,[8]; [21],0%
same,%Inh,[9]; [21],0%
same,%Inh,[10]; [21],30%
same,%Inh,[11]; [21],0%
same,%Inh,[12]; [21],40%
same,%Inh,[13]; [21],2%
same,%Inh,[14]; [21],0%
same,%Inh,[16]; [21],15%
same,%Inh,[17]; [21],0%
same,%Inh,[18]; [21],41%
same,%Inh,[19]; [21],0%
same,%Inh,[20]; [21],4%
Cl.Oc1ccc(-c2nc(-c3ccccc3)[nH]c2-c2ccncc2)cc1 [SB-428218],%Inh,[1]; [21],16%
same,%Inh,[2]; [21],0%
same,%Inh,[3]; [21],0%
same,%Inh,[4]; [21],0%
same,%Inh,[5]; [21],0%
same,%Inh,[6]; [21],24%
same,%Inh,[7]; [21],0%
same,%Inh,[8]; [21],0%
same,%Inh,[9]; [21],0%
same,%Inh,[10]; [21],0%
same,%Inh,[11]; [21],0%
same,%Inh,[12]; [21],18%
same,%Inh,[13]; [21],0%
same,%Inh,[14]; [21],36%
same,%Inh,[15]; [21],60%
same,%Inh,[16]; [21],7%
same,%Inh,[17]; [21],0%
same,%Inh,[18]; [21],0%
same,%Inh,[19]; [21],0%
same,%Inh,[20]; [21],0%
O=S(=O)(c1ccc(-c2ccnc3[nH]ccc23)cc1)N1CCCC1 [GSK846226],%Inh,[1]; [21],67%
same,%Inh,[2]; [21],0%
same,%Inh,[3]; [21],0%
same,%Inh,[4]; [21],0%
same,%Inh,[5]; [21],0%
same,%Inh,[6]; [21],13%
same,%Inh,[7]; [21],0%
same,%Inh,[8]; [21],1%
same,%Inh,[9]; [21],0%
same,%Inh,[10]; [21],0%
same,%Inh,[11]; [21],0%
same,%Inh,[12]; [21],33%
same,%Inh,[13]; [21],4%
same,%Inh,[14]; [21],9%
same,%Inh,[15]; [21],0%
same,%Inh,[16]; [21],0%
same,%Inh,[17]; [21],0%
same,%Inh,[18]; [21],0%
same,%Inh,[19]; [21],24%
same,%Inh,[20]; [21],19%
